In PubChem BioAssay (Tox21):
Results filed as inconclusive are left out. Calls of active or inactive are those of the source. Unless noted, calls follow the shape of the full dose curve.

Key:
[1] = Nuclear factor erythroid 2-related factor 2/antioxidant responsive element (Nrf2/ARE) small molecule agonists: qHTS cell viability counter screen in human keratinocytes (AID 1919968; active = well fitted curve in the direction sought with a large enough effect in the repeat runs; an effect the other way counts as inactive or inconclusive; also: nearly all actives have a fitted effect of over 55% in size)
How it was run: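 Parallel cytotoxicity read: KeratinoSens HaCaT cells, compound treatment 23 h, viability by CellTiter-Fluor fluorescence 1 h post-reagent.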

[2] = Nuclear factor erythroid 2-related factor 2/antioxidant responsive element (Nrf2/ARE) small molecule agonists: luciferase reporter gene qHTS assay in human keratinocytes (AID 1919969); also: nearly all actives have a fitted effect of over 35% in size
[3] = molecular target: Gonadotropin-releasing hormone receptor (Homo sapiens) (UniProt P30968); assay: Human gonadotropin-releasing hormone receptor (GnRHR) small molecule agonists, calcium flux assay in GnRHR-HEK293 cells (AID 1920063); also: nearly all actives have a fitted effect of over 35% in size
How it was run: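 Calcium flux, agonist mode, human GnRHR stably integrated in HEK293; dye 1 h at 37 C before compound; Ex/Em=480/540 kinetic read, 3 min; 15 concentrations, triplicate.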

[4] = molecular target: KiSS-1 receptor (Homo sapiens) (UniProt Q969F8); assay: Human kisspeptin (KISS1R) small molecule agonists, calcium flux assay in KISS1R-HEK293 cells (AID 1920064; active = well fitted curve in the direction sought with a large enough effect in the repeat runs; an effect the other way counts as inactive or inconclusive)
How it was run: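 Triplicate 15-concentration series were applied to dye-loaded human KISS1R HEK293 cells, and agonist-evoked calcium fluorescence was captured for 3 min.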

[5] = G protein-coupled receptor (GPCR) small molecule agonists, calcium flux assay: HEK293 wild type cell line counter screen (AID 1920065)
How it was run: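 Non-specific calcium responders were flagged by adding DMSO-dissolved compounds to dye-loaded cells and reading 480/540 nm fluorescence each second for 3 min; ATP served as positive control.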

[6] = p53 small molecule agonists, cell-based qHTS assay with human liver microsomes (AID 1963577);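 also: p53 response element beta-lactamase reporter cells with liver microsomes plus NADPH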
How it was run: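 p53RE-bla cells; 5 h settle, 37 C/5% CO2; cpd + HLM 0.5 mg/mL + NADPH 0.5 mg/mL (final); 16 h 37 C; LiveBLAzer 2 h RT dark; fluorescence readout.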

[7] = p53 small molecule agonists, cell-based qHTS assay with rat liver microsomes (AID 1963578)
How it was run: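 Rat liver microsome activation: microsomes 0.5 mg/mL, NADPH 0.5 mg/mL final; p53RE-bla cells, 16 h 37 C; LiveBLAzer readout, 2 h RT dark.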

[8] = p53 small molecule agonists, cell-based qHTS assay with human liver microsomes: qHTS cell viability counter screen (AID 1963579); also: nearly all actives have a fitted effect of over 45% in size
How it was run: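 Luminescent CellTiter-Glo read-out, 30 min at room temperature, gauged cytotoxicity in p53RE-bla cells exposed 16 h at 37 C to DMSO-dissolved compounds with metabolic activation by human liver microsomes and NADPH, each 0.5 mg/mL final.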

[9] = p53 small molecule agonists, cell-based qHTS assay with rat liver microsomes: qHTS cell viability counter screen (AID 1963580); also: nearly all actives have a fitted effect of over 45% in size
How it was run: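 Cytotoxicity counter screen: intracellular ATP measured by CellTiter-Glo luminescence in the same wells as the beta-lactamase reporter read, on HCT-116 p53RE-bla cells exposed 16 h at 37 C to compounds with rat liver microsomes and NADPH, each 0.5 mg/mL final.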

[10] = p53 small molecule agonists, cell-based qHTS assay (AID 1963582; active = well fitted activation curve with a large enough effect in the signal ratio in the repeat runs, not every such curve was filed as active; the % refers to the signal ratio)
How it was run: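 Beta-lactamase reporter cells (p53RE-bla) treated with compounds for 16 h at 37 C; FRET substrate, 2 h, room temperature; fluorescence intensity.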

[11] = molecular target: 5-hydroxytryptamine receptor 2A (Homo sapiens) (UniProt P28223); assay: 5-hydroxytryptamine receptor 2A (HTR2A) small molecule antagonists, cell-based qHTS assay (AID 1963586); also: nearly all actives have a fitted effect of over 45% in size
How it was run: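 CHO cells stably expressing human HTR2A were plated for 18 h at 37 C, then loaded with calcium dye for 1 h. Compounds were preincubated 5 min at room temperature before DOI (4 nM solution) was added. Kinetic fluorescence was read for 3 min.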

[12] = molecular target: 5-hydroxytryptamine receptor 2A (Homo sapiens) (UniProt P28223); assay: 5-hydroxytryptamine receptor 2A (HTR2A) small molecule agonists, cell-based qHTS assay (AID 1963587); also: nearly all actives have a fitted effect of over 30% in size
How it was run: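 CHO cells stably expressing human HTR2A, plated 18 h, loaded with calcium dye 1 h at 37 C. Agonist mode: compounds added and intracellular calcium fluorescence recorded kinetically for 2 min at 1 sec intervals.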

[13] = molecular target: Muscarinic acetylcholine receptor M1 (Homo sapiens) (UniProt P11229); assay: Cholinergic receptor muscarinic 1 (CHRM1) small molecule antagonists, cell-based qHTS assay (AID 1963588); also: nearly all actives have a fitted effect of over 40% in size
How it was run: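 Compounds were tested at 15 concentrations in three independent runs. Dye-loaded CHRM1-CHO cells were exposed 5 min at room temperature before stimulation by acetylcholine added at 50nM. Intracellular calcium was read kinetically on FDSS for 3 min.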

[14] = molecular target: Muscarinic acetylcholine receptor M1 (Homo sapiens) (UniProt P11229); assay: Cholinergic receptor muscarinic 1 (CHRM1) small molecule agonists, cell-based qHTS assay (AID 1963589); also: nearly all actives have a fitted effect of over 35% in size
How it was run: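 qHTS, 15-point titration, 3 independent runs: compounds pin-transferred onto dye-loaded CHRM1-CHO cells (human M1), calcium fluorescence followed every second to detect agonism.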

[15] = cAMP Responsive Elements (CRE) small molecule agonists, cell-based qHTS assay (AID 1963590)
How it was run: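 Quantitative HTS for CRE agonists: HEK 293T CRE-bla cells, overnight plating, 3 h compound incubation at 37 C/5% CO2, then 2 h room-temperature LiveBLAzer B/G FRET substrate loading.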

[16] = cAMP Responsive Elements (CRE) small molecule antagonists, cell-based qHTS assay (AID 1963591; active = well fitted inhibition curve with a large enough effect in the signal ratio in the repeat runs, not every such curve was filed as active; the % refers to the signal ratio)
How it was run: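 Fluorescence intensity from cleaved LiveBLAzer B/G substrate (2 h, room temperature) quantified CRE-bla activity in HEK 293T cells exposed 3 h to compound with 0.25 uM final NKH477.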

[17] = molecular target: Beta-2 adrenergic receptor (Homo sapiens) (UniProt P07550); assay: Adrenergic beta2 receptor (ADRB2) small molecule antagonists, cell-based qHTS assay (AID 1963592); also: series mostly up to about 92 µM; nearly all actives have a fitted effect of over 50% in size
How it was run: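 Assay format: CHO-ADRB2 cells, 18-20hr seeding at 37C/5% CO2, then compound plus 1nM isoproterenol agonist mix for 0.5hr RT. Homogeneous time-resolved fluorescence cAMP detection after 1hr, expressed as 665/615 nm ratio.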

[18] = molecular target: D(2) dopamine receptor (Homo sapiens) (UniProt P14416); assay: Dopamine D2 receptor (DRD2) small molecule agonists, cell-based qHTS assay (AID 1963594); also: nearly all actives have a fitted effect of over 35% in size
How it was run: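 HEK293 cells stably expressing human DRD2, pre-treated with PDE inhibitor Ro20-1724 (0.1 mM final) and compound 10 min at room temperature, then stimulated with NKH477 (200nM […]) for 30 min. cAMP read by HTRF (665/620 nm).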

[19] = molecular target: D(2) dopamine receptor (Homo sapiens) (UniProt P14416); assay: Dopamine D2 receptor (DRD2) small molecule antagonists, cell-based qHTS assay (AID 1963595; active = well fitted inhibition curve with a large enough effect in the signal ratio in the repeat runs, with a control signal flat; the % refers to the signal ratio)
How it was run: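 Antagonist mode in DRD2-HEK293 cells: after compound addition with 0.1 mM Ro20-1724, cells received quinpirole (12 nM) and NKH477 (200 nM) for 30 min at room temperature; HTRF cAMP read after 1 h detection.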

[20] = p53 small molecule agonists, cell-based qHTS assay: qHTS cell viability counter screen (AID 1963581); also: nearly all actives have a fitted effect of over 45% in size
How it was run: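 Multiplexed with the reporter read, a CellTiter-Glo step (30 min, room temperature) gauges ATP-based viability of HCT-116 p53RE-bla cells after 16 h compound incubation at 37 C.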

Measured: Potency

Sequence of KiSS-1 receptor (Homo sapiens) (Q969F8 whole entry, looked up): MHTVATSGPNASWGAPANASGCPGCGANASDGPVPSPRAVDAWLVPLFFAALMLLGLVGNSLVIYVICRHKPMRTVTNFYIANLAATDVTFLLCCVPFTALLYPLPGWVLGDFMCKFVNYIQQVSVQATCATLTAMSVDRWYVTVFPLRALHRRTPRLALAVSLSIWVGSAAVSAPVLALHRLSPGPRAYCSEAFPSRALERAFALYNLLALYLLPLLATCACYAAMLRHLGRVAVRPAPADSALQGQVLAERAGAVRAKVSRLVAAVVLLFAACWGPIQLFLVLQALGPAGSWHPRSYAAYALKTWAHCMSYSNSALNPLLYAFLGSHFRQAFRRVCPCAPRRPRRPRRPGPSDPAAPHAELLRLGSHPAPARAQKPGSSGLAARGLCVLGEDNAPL
Sequence of Muscarinic acetylcholine receptor M1 (Homo sapiens) (P11229 whole entry, looked up): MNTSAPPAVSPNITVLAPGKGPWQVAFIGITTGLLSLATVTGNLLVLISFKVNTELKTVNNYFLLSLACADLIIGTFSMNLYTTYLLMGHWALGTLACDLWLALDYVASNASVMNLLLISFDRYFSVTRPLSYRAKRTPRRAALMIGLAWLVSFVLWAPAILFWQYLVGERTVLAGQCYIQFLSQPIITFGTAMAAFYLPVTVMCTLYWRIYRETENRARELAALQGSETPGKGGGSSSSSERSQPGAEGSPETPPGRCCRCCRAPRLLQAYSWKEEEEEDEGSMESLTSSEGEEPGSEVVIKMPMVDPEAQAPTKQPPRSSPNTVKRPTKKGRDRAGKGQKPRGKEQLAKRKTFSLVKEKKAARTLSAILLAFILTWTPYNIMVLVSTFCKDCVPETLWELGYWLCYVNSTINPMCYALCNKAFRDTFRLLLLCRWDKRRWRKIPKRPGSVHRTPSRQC
Sequence of D(2) dopamine receptor (Homo sapiens) (P14416 whole entry, looked up): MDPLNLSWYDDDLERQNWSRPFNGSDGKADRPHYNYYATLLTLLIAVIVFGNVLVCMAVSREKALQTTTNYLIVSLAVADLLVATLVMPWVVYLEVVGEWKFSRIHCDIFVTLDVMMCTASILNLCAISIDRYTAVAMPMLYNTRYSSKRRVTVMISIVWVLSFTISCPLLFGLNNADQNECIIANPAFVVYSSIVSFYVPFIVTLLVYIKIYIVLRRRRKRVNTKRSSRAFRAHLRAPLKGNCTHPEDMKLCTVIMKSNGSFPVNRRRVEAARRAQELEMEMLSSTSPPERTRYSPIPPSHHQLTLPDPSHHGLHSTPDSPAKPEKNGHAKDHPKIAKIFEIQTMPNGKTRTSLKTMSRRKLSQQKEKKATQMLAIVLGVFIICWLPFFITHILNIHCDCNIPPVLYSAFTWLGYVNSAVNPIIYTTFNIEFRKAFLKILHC
Sequence of Gonadotropin-releasing hormone receptor (Homo sapiens) (P30968 whole entry, looked up): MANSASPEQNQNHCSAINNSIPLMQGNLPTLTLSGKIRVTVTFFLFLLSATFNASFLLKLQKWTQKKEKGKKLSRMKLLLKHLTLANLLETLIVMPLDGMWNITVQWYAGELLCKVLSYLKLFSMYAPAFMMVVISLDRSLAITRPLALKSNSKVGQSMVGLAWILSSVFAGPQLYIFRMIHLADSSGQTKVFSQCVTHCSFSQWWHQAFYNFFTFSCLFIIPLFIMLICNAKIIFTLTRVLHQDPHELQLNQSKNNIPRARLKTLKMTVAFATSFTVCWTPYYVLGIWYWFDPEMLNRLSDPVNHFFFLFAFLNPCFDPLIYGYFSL
Sequence of Beta-2 adrenergic receptor (Homo sapiens) (P07550 whole entry, looked up): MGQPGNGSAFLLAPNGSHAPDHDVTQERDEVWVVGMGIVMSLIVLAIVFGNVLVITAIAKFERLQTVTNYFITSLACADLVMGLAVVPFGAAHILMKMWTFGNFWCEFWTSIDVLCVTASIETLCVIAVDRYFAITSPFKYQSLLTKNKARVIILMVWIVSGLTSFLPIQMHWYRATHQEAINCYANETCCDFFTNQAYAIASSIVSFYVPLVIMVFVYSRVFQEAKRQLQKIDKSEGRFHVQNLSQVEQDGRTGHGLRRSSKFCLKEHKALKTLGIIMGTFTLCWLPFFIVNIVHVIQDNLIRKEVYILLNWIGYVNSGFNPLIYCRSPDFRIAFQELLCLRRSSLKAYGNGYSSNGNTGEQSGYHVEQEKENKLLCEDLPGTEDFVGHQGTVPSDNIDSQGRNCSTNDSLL
Sequence of 5-hydroxytryptamine receptor 2A (Homo sapiens) (P28223 whole entry, looked up): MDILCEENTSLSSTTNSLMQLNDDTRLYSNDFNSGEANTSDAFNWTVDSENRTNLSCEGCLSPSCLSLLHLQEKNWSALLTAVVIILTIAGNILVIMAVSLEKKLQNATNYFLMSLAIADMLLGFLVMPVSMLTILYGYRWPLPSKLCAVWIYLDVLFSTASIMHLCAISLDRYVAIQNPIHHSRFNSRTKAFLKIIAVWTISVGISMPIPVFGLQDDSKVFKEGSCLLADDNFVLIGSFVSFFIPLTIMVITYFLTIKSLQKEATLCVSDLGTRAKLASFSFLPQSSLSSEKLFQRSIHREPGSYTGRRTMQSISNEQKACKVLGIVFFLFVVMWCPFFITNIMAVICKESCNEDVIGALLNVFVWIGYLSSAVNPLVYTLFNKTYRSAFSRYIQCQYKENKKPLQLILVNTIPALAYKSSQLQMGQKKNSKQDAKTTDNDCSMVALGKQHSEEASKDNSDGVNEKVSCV

CCOC(=O)NNc1ccc(N(CC)CC(C)O)nn1 (centres undefined)
not listed: [20]
inactive: all other assays above

CCCCc1ccc(N)cc1
not listed: [10] | [11] | [16]
inactive: all other assays above

CC(C(=O)O)c1ccc(-c2ccccc2)c(F)c1 (centres undefined)
not listed: [10] | [11] | [12] | [13] | [14] | [15] | [16]
inactive: all other assays above

CC(=O)O[C@H]1C[C@@H]2CC[C@@H]3[C@H](CC[C@@]4(C)[C@H]3C[C@H]([N+]3(C)CCCCC3)[C@@H]4OC(C)=O)[C@@]2(C)C[C@@H]1N1CCCCC1
not listed: [10] | [11] | [12] | [13] | [14]
inactive: all other assays above
